In the supplement of paper PMC4022240:
± gives the standard deviation.

Experiments:
Experiment in all cases: peptide microarray binding signal (635 nm), min-max normalized on array (fraction of array maximum); higher = stronger binding
Settings in all cases: peptide region: H3 112-124
[1] = biological target: T1, HaloTag-ATRX ADD domain (163-292)
T1 chain: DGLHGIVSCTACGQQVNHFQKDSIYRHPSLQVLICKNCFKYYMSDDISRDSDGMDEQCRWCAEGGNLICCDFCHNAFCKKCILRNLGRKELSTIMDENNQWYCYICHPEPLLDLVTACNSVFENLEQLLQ
How it was run: (§1)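 Histone 13-mer peptide–cellulose conjugates were printed in triplicate on nitrocellulose with a Cy3 tracer, then blocked overnight at 4°C. Arrays were probed for 1 h at 4°C with biotin-labelled HaloTag reader fusions (10 nM to 1 μM) plus streptavidin-Alexa Fluor 647, or with rabbit histone antibodies (1:10,000 to 1:2,000) plus anti-rabbit Alexa 647. An Axon GenePix 4000B scanned 635 nm for signal and 532 nm for misprints. Binding signal is the triplicate-spot mean intensity, min-max scaled per library.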

[2] = biological target: HaloTag-ING2 PHD (mouse Ing2 200-280)
How it was run: as §1

[3] = biological target: anti-H3K4me3 antibody ab8580
How it was run: as §1

[4] = biological target: anti-H3K9me3 antibody ab8898
How it was run: as §1

[5] = peptide modifications: H3K115me3 H3R116me1, binder concentration: 1:2,000 dilution
[6] = peptide modifications: H3K115me3 H3R116me1, binder concentration: 1:10,000 dilution
[7] = peptide modifications: H3K115me3 H3K122me2, binder concentration: 1:2,000 dilution
[8] = peptide modifications: H3K115me3 H3K122me2, binder concentration: 1:10,000 dilution
[9] = peptide modifications: H3K115me3 H3K122me3, binder concentration: 1:2,000 dilution
[10] = peptide modifications: H3K115me3 H3K122me3, binder concentration: 1:10,000 dilution
[11] = peptide modifications: H3K115me3 H3R116me2a, binder concentration: 1:2,000 dilution
[12] = peptide modifications: H3K115me3 H3R116me2a, binder concentration: 1:10,000 dilution
[13] = peptide modifications: H3K115me3 H3K122me1, binder concentration: 1:2,000 dilution
[14] = peptide modifications: H3K115me3 H3K122me1, binder concentration: 1:10,000 dilution
[15] = peptide modifications: H3K115me3 H3R116cit, binder concentration: 1:2,000 dilution
[16] = peptide modifications: H3K115me3 H3R116cit, binder concentration: 1:10,000 dilution
[17] = peptide modifications: H3K115me3 H3R116me2s, binder concentration: 1:2,000 dilution
[18] = peptide modifications: H3K115me3 H3R116me2s, binder concentration: 1:10,000 dilution
[19] = peptide modifications: H3K115me3, binder concentration: 1:2,000 dilution
[20] = peptide modifications: H3K115me3, binder concentration: 1:10,000 dilution
[21] = peptide modifications: H3K115me2 H3R116me2s, binder concentration: 1:2,000 dilution
[22] = peptide modifications: H3K115me2 H3R116me2s, binder concentration: 1:10,000 dilution
[23] = peptide modifications: H3K115me3 H3K122ac, binder concentration: 1:2,000 dilution
[24] = peptide modifications: H3K115me3 H3K122ac, binder concentration: 1:10,000 dilution

In the case of IHAKRVTIMPKDI [H3 112-124 I H A Kme3 Rme V T I M P K D I], the “peptide microarray binding signal” value ([1]; peptide modifications: H3K115me3 H3R116me1, binder concentration: 50 nM) is reported as 0.0052 ± 0.00018, the “peptide microarray binding signal” value ([1]; peptide modifications: H3K115me3 H3R116me1, binder concentration: 500 nM) is reported as 0.00929 ± 0.00049 and the “peptide microarray binding signal” value ([2]; peptide modifications: H3K115me3 H3R116me1, binder concentration: 10 nM) is reported as 0.0491 ± 0.0085. For the same binder, the “peptide microarray binding signal” value ([2]; peptide modifications: H3K115me3 H3R116me1, binder concentration: 100 nM) was 0.07016 ± 0.00021, the “peptide microarray binding signal” value [3, 5] was 0.0275 ± 0.0037 and the “peptide microarray binding signal” value [3, 6] was 0.0305 ± 0.0067. For the same binder, the “peptide microarray binding signal” value [4, 5] was 0.0215 ± 0.0033 and the “peptide microarray binding signal” value [4, 6] was 0.0113 ± 0.0013.

In the case of IHAKRVTIMPKDI [H3 112-124 I H A Kme3 R V T I M P Kme2 D I], the “peptide microarray binding signal” value ([1]; peptide modifications: H3K115me3 H3K122me2, binder concentration: 50 nM) is reported as 0.00464 ± 6.3e-05, the “peptide microarray binding signal” value ([1]; peptide modifications: H3K115me3 H3K122me2, binder concentration: 500 nM) is reported as 0.009477 ± 4.6e-05 and the “peptide microarray binding signal” value ([2]; peptide modifications: H3K115me3 H3K122me2, binder concentration: 10 nM) is reported as 0.0436 ± 0.0022. The “peptide microarray binding signal” value ([2]; peptide modifications: H3K115me3 H3K122me2, binder concentration: 100 nM) was 0.0676 ± 0.0025, the “peptide microarray binding signal” value [3, 7] was 0.0196 ± 0.00059 and the “peptide microarray binding signal” value [3, 8] was 0.0182 ± 0.0013. For the same binder, the “peptide microarray binding signal” value [4, 7] was 0.0246 ± 0.0043 and the “peptide microarray binding signal” value [4, 8] was 0.00894 ± 0.00038.

For IHAKRVTIMPKDI [H3 112-124 I H A Kme3 R V T I M P Kme3 D I], the “peptide microarray binding signal” value ([1]; peptide modifications: H3K115me3 H3K122me3, binder concentration: 50 nM) was 0.00652 ± 0.00013, the “peptide microarray binding signal” value ([1]; peptide modifications: H3K115me3 H3K122me3, binder concentration: 500 nM) was 0.014 ± 0.00024 and the “peptide microarray binding signal” value ([2]; peptide modifications: H3K115me3 H3K122me3, binder concentration: 10 nM) was 0.08 ± 0.013. The “peptide microarray binding signal” value ([2]; peptide modifications: H3K115me3 H3K122me3, binder concentration: 100 nM) was 0.133 ± 0.011, the “peptide microarray binding signal” value [3, 9] was 0.0798 ± 0.017 and the “peptide microarray binding signal” value [3, 10] was 0.0823 ± 0.0064. The “peptide microarray binding signal” value [4, 9] was 0.0648 ± 0.013 and the “peptide microarray binding signal” value [4, 10] was 0.0227 ± 0.0026.

With IHAKRVTIMPKDI [H3 112-124 I H A Kme3 Rme2a V T I M P K D I] the “peptide microarray binding signal” value ([1]; peptide modifications: H3K115me3 H3R116me2a, binder concentration: 50 nM) was 0.00345 ± 4.9e-05, the “peptide microarray binding signal” value ([1]; peptide modifications: H3K115me3 H3R116me2a, binder concentration: 500 nM) was 0.00524 ± 0.00015 and the “peptide microarray binding signal” value ([2]; peptide modifications: H3K115me3 H3R116me2a, binder concentration: 10 nM) was 0.0172 ± 0.00022. For the same binder, the “peptide microarray binding signal” value ([2]; peptide modifications: H3K115me3 H3R116me2a, binder concentration: 100 nM) was 0.0232 ± 0.0011, the “peptide microarray binding signal” value [3, 11] was 0.00885 ± 0.0017 and the “peptide microarray binding signal” value [3, 12] was 0.00451 ± 0.00052. For the same binder, the “peptide microarray binding signal” value [4, 11] was 0.00763 ± 0.0013 and the “peptide microarray binding signal” value [4, 12] was 0.00467 ± 0.00017.

In the case of IHAKRVTIMPKDI [H3 112-124 I H A Kme3 R V T I M P Kme D I], the “peptide microarray binding signal” value ([1]; peptide modifications: H3K115me3 H3K122me1, binder concentration: 50 nM) is reported as 0.006489 ± 2.2e-05, the “peptide microarray binding signal” value ([1]; peptide modifications: H3K115me3 H3K122me1, binder concentration: 500 nM) is reported as 0.0138 ± 0.00023 and the “peptide microarray binding signal” value ([2]; peptide modifications: H3K115me3 H3K122me1, binder concentration: 10 nM) is reported as 0.0505 ± 0.0051. The “peptide microarray binding signal” value ([2]; peptide modifications: H3K115me3 H3K122me1, binder concentration: 100 nM) was 0.0785 ± 0.0067, the “peptide microarray binding signal” value [3, 13] was 0.0317 ± 0.0091 and the “peptide microarray binding signal” value [3, 14] was 0.0326 ± 0.0097. For the same binder, the “peptide microarray binding signal” value [4, 13] was 0.0313 ± 0.0018 and the “peptide microarray binding signal” value [4, 14] was 0.0119 ± 0.00075.

For IHAKRVTIMPKDI [H3 112-124 I H A Kme3 Rcit V T I M P K D I], the “peptide microarray binding signal” value ([1]; peptide modifications: H3K115me3 H3R116cit, binder concentration: 50 nM) was 0.00821 ± 0.00022, the “peptide microarray binding signal” value ([1]; peptide modifications: H3K115me3 H3R116cit, binder concentration: 500 nM) was 0.0148 ± 0.00063 and the “peptide microarray binding signal” value ([2]; peptide modifications: H3K115me3 H3R116cit, binder concentration: 10 nM) was 0.0661 ± 0.012. The “peptide microarray binding signal” value ([2]; peptide modifications: H3K115me3 H3R116cit, binder concentration: 100 nM) was 0.0923 ± 0.011, the “peptide microarray binding signal” value [3, 15] was 0.0677 ± 0.0083 and the “peptide microarray binding signal” value [3, 16] was 0.058 ± 0.0049. For the same binder, the “peptide microarray binding signal” value [4, 15] was 0.0746 ± 0.0023 and the “peptide microarray binding signal” value [4, 16] was 0.0265 ± 0.00085.

For IHAKRVTIMPKDI [H3 112-124 I H A Kme3 Rme2s V T I M P K D I], the “peptide microarray binding signal” value ([1]; peptide modifications: H3K115me3 H3R116me2s, binder concentration: 50 nM) was 0.00351 ± 6.2e-05, the “peptide microarray binding signal” value ([1]; peptide modifications: H3K115me3 H3R116me2s, binder concentration: 500 nM) was 0.00576 ± 0.00044 and the “peptide microarray binding signal” value ([2]; peptide modifications: H3K115me3 H3R116me2s, binder concentration: 10 nM) was 0.0107 ± 0.00099. The “peptide microarray binding signal” value ([2]; peptide modifications: H3K115me3 H3R116me2s, binder concentration: 100 nM) was 0.0126 ± 0.0027, the “peptide microarray binding signal” value [3, 17] was 0.00608 ± 0.0018 and the “peptide microarray binding signal” value [3, 18] was 0.0069 ± 0.00085. For the same binder, the “peptide microarray binding signal” value [4, 17] was 0.0055 ± 0.00076 and the “peptide microarray binding signal” value [4, 18] was 0.00386 ± 0.00058.

IHAKRVTIMPKDI [H3 112-124 I H A Kme3 R V T I M P K D I] was tested, and the “peptide microarray binding signal” value ([1]; peptide modifications: H3K115me3, binder concentration: 50 nM) was 0.00549 ± 0.00022, the “peptide microarray binding signal” value ([1]; peptide modifications: H3K115me3, binder concentration: 500 nM) was 0.0171 ± 0.00049 and the “peptide microarray binding signal” value ([2]; peptide modifications: H3K115me3, binder concentration: 10 nM) was 0.026 ± 0.0073. The “peptide microarray binding signal” value ([2]; peptide modifications: H3K115me3, binder concentration: 100 nM) was 0.00872 ± 0.00066, the “peptide microarray binding signal” value [3, 19] was 0.0334 ± 0.0055 and the “peptide microarray binding signal” value [3, 20] was 0.0596 ± 0.027. For the same binder, the “peptide microarray binding signal” value [4, 19] was 0.0319 ± 0.041 and the “peptide microarray binding signal” value [4, 20] was 0.0536 ± 0.0037.

IHAKRVTIMPKDI [H3 112-124 I H A Kme2 Rme2s V T I M P K D I] was tested, and the “peptide microarray binding signal” value ([1]; peptide modifications: H3K115me2 H3R116me2s, binder concentration: 50 nM) was 0.006426 ± 2.2e-05, the “peptide microarray binding signal” value ([1]; peptide modifications: H3K115me2 H3R116me2s, binder concentration: 500 nM) was 0.00905 ± 0.00055 and the “peptide microarray binding signal” value ([2]; peptide modifications: H3K115me2 H3R116me2s, binder concentration: 10 nM) was 0.0113 ± 0.0004. The “peptide microarray binding signal” value ([2]; peptide modifications: H3K115me2 H3R116me2s, binder concentration: 100 nM) was 0.0135 ± 0.00076, the “peptide microarray binding signal” value [3, 21] was 0.00383 ± 0.0002 and the “peptide microarray binding signal” value [3, 22] was 0.00462 ± 0.00022. For the same binder, the “peptide microarray binding signal” value [4, 21] was 0.00335 ± 0.00032 and the “peptide microarray binding signal” value [4, 22] was 0.00236 ± 3.7e-05.

For IHAKRVTIMPKDI [H3 112-124 I H A Kme3 R V T I M P Kac D I], the “peptide microarray binding signal” value ([1]; peptide modifications: H3K115me3 H3K122ac, binder concentration: 50 nM) was 0.00408 ± 6.9e-05, the “peptide microarray binding signal” value ([1]; peptide modifications: H3K115me3 H3K122ac, binder concentration: 500 nM) was 0.00905 ± 0.0013 and the “peptide microarray binding signal” value ([2]; peptide modifications: H3K115me3 H3K122ac, binder concentration: 10 nM) was 0.0419 ± 0.0077. The “peptide microarray binding signal” value ([2]; peptide modifications: H3K115me3 H3K122ac, binder concentration: 100 nM) was 0.0725 ± 0.024, the “peptide microarray binding signal” value [3, 23] was 0.0222 ± 0.0067 and the “peptide microarray binding signal” value [3, 24] was 0.0228 ± 0.0068. The “peptide microarray binding signal” value [4, 23] was 0.0259 ± 0.0045 and the “peptide microarray binding signal” value [4, 24] was 0.0117 ± 0.0018.
